Shown is part of a subset that was picked to be rich in hits.
Cruzain inh Det: qHTS Assay for Promiscuous and Specific Inhibitors of Cruzain (with detergent); Cruzipain (Trypanosoma cruzi), P25779; purified cruzain, Z-FR-AMC fluorescence, 0.01% Triton; Potency, µM, for the others: max response, negative = inhibition, most hits filed as inhibitors; actives 0.43% (n = 200,000); AID 1478, 2009;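 also: plate controls were neutral wells for no effect and buffer without enzyme for full effect; nearly all actives have a fitted effect of over 40% in size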
Target sequence (P25779 123-467 limits assumed): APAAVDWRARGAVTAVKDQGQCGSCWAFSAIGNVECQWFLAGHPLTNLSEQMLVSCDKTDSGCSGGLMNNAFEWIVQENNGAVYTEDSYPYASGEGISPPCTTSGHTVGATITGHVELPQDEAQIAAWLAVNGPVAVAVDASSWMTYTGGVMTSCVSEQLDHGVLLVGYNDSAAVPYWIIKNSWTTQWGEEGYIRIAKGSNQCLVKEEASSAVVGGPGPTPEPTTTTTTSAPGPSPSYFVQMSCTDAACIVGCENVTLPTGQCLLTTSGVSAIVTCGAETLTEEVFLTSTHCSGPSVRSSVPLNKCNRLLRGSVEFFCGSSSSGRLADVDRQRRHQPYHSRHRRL
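Cysteine protease activity tested under reducing, mildly acidic conditions (100 mM sodium acetate pH 5.5, 5 mM DTT) plus 0.01% Triton X-100. Cruzain 1.5 nM; substrate Z-FR-AMC 2 uM; 15 min compound preincubation at room temperature.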
NS1 inh: qHTS Assay for Inhibitors of Influenza NS1 Protein Function; AID 2326, 2010; Potency, µM (top dose mostly 46.1 µM), for the others: at the highest dose activity, positive = more growth; actives 0.4% (n = 270,000); calls by dose curve; also: actives are rising curves; nearly all actives have a fitted effect of over 50% in size
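Compounds were scored for reversing the slow growth caused by influenza A NS1 in S. cerevisiae, measured by optical density at 600 nm. Assay medium contained 2% galactose at pH 6.0; NS1-free yeast of the same strain were the positive control.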
Cruzain noTriton: qHTS Assay for Promiscuous and Specific Inhibitors of Cruzain (without detergent) | purified cruzain, Z-FR-AMC fluorescence, no detergent | actives 2.3% (n = 200,000) | Potency, µM, for the others: max response, negative = inhibition, most hits filed as inhibitors | Cruzipain (Trypanosoma cruzi), P25779;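 also: plate controls were enzyme without inhibitor for no effect and buffer without enzyme for full effect; nearly all actives have a fitted effect of over 40% in size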
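Detergent-free condition (0.00005% Triton X-100) in acetate buffer pH 5.5 with DTT. 1.5 nM enzyme and compound were pre-mixed 15 min, then 2 uM Z-FR-AMC substrate added; reaction progress from fluorescence change between first and third reads (60 s).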
Starred values were filed as active, the others as inactive; ? = inconclusive; · = no result shown. Unless noted, calls follow the shape of the dose curve; as a rule, active = well fitted curve in the direction sought with a large enough effect; inconclusive = small, poorly fitted or top-dose-only effect, or another doubt; inactive = no such curve, though single readings can be large; an effect the other way counts as inactive or inconclusive. Potency is read from the fitted curve at half-maximal effect.

SMILES	Cruzain inh Det	NS1 inh	Cruzain noTriton
COc1cccc2cc(-c3cn4c(n3)sc3cc(F)ccc34)c(=O)oc12	0.0%	·	4.2%
CCN1CCN(c2oc(/C=C/c3ccccc3OC)nc2C#N)CC1	-25.0%	·	31.6µM*
CCc1cccc2sc(NC(=O)c3ccc(N4C(=O)CCC4=O)cc3)nc12	1.6%	-6.9%	7.94µM*
CCCC[C@@H]1C[C@H]1C(NC(=O)c1ccco1)c1ccccc1 (stereo partly drawn)	-11.5%	·	2.4%
COc1ccc(C2=NN(c3nc(-c4ccccc4)c(CC(=O)O)s3)C(c3ccco3)C2)cc1 (stereo not drawn)	15.8µM*	25.0%	12.6µM*
Cc1cc(C)cc(NC(=O)C(=O)NCC(c2cccnc2)N2CCOCC2)c1 (stereo not drawn)	0.2%	·	8.7%
O=c1c2ccccc2nc2n1CCCCC2	-0.9%	-5.9%	-4.2%
O=C1OC(c2ccc(F)cc2)=N/C1=C\C=C/c1ccccc1	·	-0.9%	·
COc1ccc(CCNC(=O)c2cc(-c3ccc(Cl)cc3)on2)cc1OC	-2.8%	·	0.8%
Cc1onc(-c2c(F)cccc2Cl)c1C(=O)Nc1sc2c(c1C(N)=O)CCC2	-15.3%	7.8%	?
COc1ccc(S(=O)(=O)N2CCN(C3CCCCCCC3)CC2)cc1	5.8%	3.2%	-4.7%
COc1cc(/C(C)=N\NC(N)=S)cc(OC)c1OC	5.01µM*	6.6%	1.26µM*
Cc1cc(C)cc(NC(=S)NCc2cccs2)c1	-5.3%	2.6%	4.5%
COc1cc(/C=N/NC(N)=S)ccc1OC(=O)c1ccc(C)cc1	4.47µM*	-7.2%	2.51µM*
CCCOc1ccc(C(=O)N(Cc2ccccc2Cl)C2CCS(=O)(=O)C2)cc1 (stereo not drawn)	-5.4%	·	6.8%
Cc1cccc(N2CCN(C(=O)c3cc4ccc5cccnc5c4[nH]3)CC2)c1C	-6.1%	·	?
CCC(C(=O)NCCc1cc(OC)ccc1OC)n1nc(C)c2sc3ccccc3c2c1=O (stereo not drawn)	-5.9%	·	-21.6%
CCCc1ccc(-c2cc(C(=O)N/N=C/c3ccc([N+](=O)[O-])o3)c3ccccc3n2)cc1	-2.2%	0.4%	15.8µM*
O=C(CNC(=O)c1ccco1)NCC(=O)OC(C(=O)c1ccccc1)c1ccc(Cl)cc1 (stereo not drawn)	?	-1.5%	-25.9%
Cc1cccc(NC(=O)CSc2nc3c(oc4ccccc43)c(=O)n2C(C)C)c1	-4.1%	·	-24.9%
Cc1cccc(-n2c(C)cc(/C=C3\C(=N)N4N=C(CC(C)C)SC4=NC3=O)c2C)c1	-3.2%	2.1%	?
Cc1ccc(C2=NC(c3ccc(F)cc3)=Nc3ccc(C)cc3N2)cc1	-0.6%	·	25.1µM*
CCn1ccc2cc(S(=O)(=O)N3CCCN(C(=O)Nc4ccc(C)cc4Cl)CC3)ccc21	-5.6%	·	-20.0%
COc1ccc(Nc2nnc(SCC3CCCCO3)s2)cc1 (stereo not drawn)	·	-5.8%	·
O=C1N/C(=C/c2ccc(Br)cc2)C(O)=C1C=NCc1ccccc1	-3.1%	4.4%	20µM*
SMILES	Cruzain inh Det	NS1 inh	Cruzain noTriton
Cc1cc(C)n2nc(CC(=O)NCc3ccccc3Cl)nc2n1	15.8µM*	5.7%	7.9%
CCOC(=O)N1[C@@H]2C=C(C)[C@@H]2[C@@H]2[C@@H](C)C(=O)N21	12.6µM*	-2.8%	12.6µM*
COC(=O)c1cc2oc(C)cc2n1CC(=O)Nc1ccc(C(C)C)cc1	-9.3%	·	-22.0%
O=C(Nc1cccc(-c2nc3ccccc3[nH]2)c1)c1ccco1	-6.6%	-109.9%	-10.5%
CCOc1ccc(CNC(=O)COc2cc(=O)n(C)c3ccccc23)cc1	0.2%	·	19.9%
Cc1cc(C)nc(NC(=NCCc2c[nH]c3ccccc23)NC(=O)Nc2ccc(Cl)cc2)n1	-0.8%	-6.9%	25.1µM*
O=C(CCC1CCCC1)N1CCc2c([nH]c3ccccc23)C1c1ccc(Cl)cc1 (stereo not drawn)	4.1%	·	7.94µM*
CCCC(=O)NCc1ccc2c(c1)cc(C)n2C	6.7%	?	4.3%
Cc1cc(-c2csc(NC(=O)c3ccc(S(=O)(=O)N(C)C)cc3)n2)c(C)n1-c1ccccc1	-5.2%	29.4%	15.8µM*
Cc1ccc2nc(-c3ccc(NC(=O)c4ccco4)cc3)[nH]c2c1	25.1µM*	-12.1%	-0.7%
NC(=S)N/N=C/c1ccccc1	-18.0%	3.5%	2.8%
CCn1c2ccccc2c2cc(/C=N/NC(=O)c3cc(O)cc(O)c3)ccc21	·	-8.2%	·
CC(C)(C)N(Cc1ccccc1)C(=O)c1cccs1	·	-4.8%	·
COc1ccccc1NC(=O)c1ncn(-c2ccccc2)n1	-4.4%	·	-2.7%
Fc1cccc(CSc2ncnc3c2ncn3[C@H]2CCCS2)c1	2.5%	-16.3%	-1.5%
Fc1ccc2[nH]c3c(NCCN4CCOCC4)ncnc3c2c1	?	-9.6%	20µM*
O=C(CSc1ncnc2scc(-c3ccccc3)c12)N1CCN(c2ccccc2F)CC1	-4.4%	?	31.6µM*
CC(C)c1nnc(NC(=O)CCC(=O)N2CCN(c3ccccn3)CC2)s1	10.1%	1µM*	2.4%
CCOC(=O)c1sc2ncn(CC(=O)Nc3ccc(F)cc3F)c(=O)c2c1C	7.0%	·	3.3%
CCCc1nc2oc3cc(OC)ccc3c(=O)c2c(=O)n1Cc1ccco1	-3.2%	-35.3%	-24.1%
COc1ccc(CN2C(=O)N(c3ccc(C)cc3)C(=O)C2CC(=O)Nc2ccccc2)cc1OC (stereo not drawn)	5.4%	·	12.9%
Cc1ccc(S(=O)(=O)c2nc(-c3ccc(F)cc3)oc2SCC(=O)c2ccccc2)cc1	-1.0%	·	?
CCCN(C(=O)c1coc(=O)c2ccccc12)c1ccccc1C	-2.5%	·	-1.3%
CCOc1ccccc1N1C(=O)CC(N(O)c2ccccc2)C1=O (stereo not drawn)	-1.2%	1.0%	-4.9%
N#CC1=C(N)n2c(s/c(=C\c3ccco3)c2=O)=C(C#N)C1c1ccco1 (stereo not drawn)	-9.4%	7.2%	-24.8%
SMILES	Cruzain inh Det	NS1 inh	Cruzain noTriton
N#Cc1c(-c2ccccc2)nc2n(-c3ccccc3)nc(C(=O)Nc3ccccc3)n2c1=O	2.4%	-6.3%	10µM*
COc1ccc(-c2cc(C(F)(F)F)nc(N3CCCCCC3)n2)cc1	-1.3%	-0.4%	6.3%
C[C@@H](C(=O)Nc1ccc2ccccc2c1)[C@@H]1C[C@@]1(C)[C@@H](NS(=O)(=O)c1ccccc1)c1ccccc1	-0.8%	·	?
Cc1ccc(NC(=S)/C(=C(\[O-])c2ccc(C)c([N+](=O)[O-])c2)[n+]2ccccc2)cc1C	-6.3%	1.1%	25.1µM*
CCOc1ccc(CC(=O)N2CCc3cc(OC)c(OC)cc3C2COc2ccc3c(C)cc(=O)oc3c2)cc1 (stereo not drawn)	5.6%	·	-1.6%
C[C@@H](C(=O)Nc1ccc2ccccc2c1)[C@@H]1C[C@@]1(C)[C@@H](NS(=O)(=O)c1ccc(-c2ccccc2)cc1)c1ccccc1	1.3%	·	3.16µM*
CCOC(=O)c1c(NC(=O)COc2ccc(Cl)cc2C)sc(C(C)=O)c1C	-0.6%	·	-7.5%
Cc1nc2cnc(N3CCOCC3)nc2n(CCc2ccccc2)c1=O	-1.0%	·	11.1%
CCc1cccc(NC(=O)Cn2c(-c3ccc(F)cc3)cc(C(C)=O)c2C)c1	-3.5%	·	-4.0%
CC1CCc2c(sc3nnn(CC(=O)Nc4c(C(C)C)cccc4C(C)C)c(=O)c23)C1 (stereo not drawn)	-2.1%	·	-2.1%
CCOc1ccc(NC(=O)CC2C(=O)N(c3cccc(C)c3)C(=O)N2CCC2=CCCCC2)cc1 (stereo not drawn)	-2.2%	·	2.0%
CN(C)S(=O)(=O)c1ccc(C(=O)Nc2nnc(SCc3cccc(F)c3)s2)cc1	-0.7%	10.2%	3.98µM*
O=C(Nc1nnc(-c2cccnc2)s1)c1cccs1	·	-33.2%	·

Screens (PubChem)
